PubChem BioAssay AID1159580 (chemical genetic matrix, 2015)
About 2,000 (36%) of roughly 5,500 compounds were called active. Not shown: some 18% with an inconclusive outcome. No stated cut-off is given here; in the data, active means normalized growth mostly below about 0.91 (no sharp cut-off); inconclusive means no clear call, values can overlap the other calls; inactive means mostly above about 0.92. This is one part of the list.

Experiment: chemical genetic growth profiling, strain panel (AID 1159580);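 further: tested at 20 µM; growth read once vehicle control cultures reached saturation at 30 °C; 1 = growth at the plate median or of vehicle wells; lower values mean less growth of the strain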
Details: growth OD

Measured: normalized growth

OC(CNCCc1cccs1)COc1ccccc1 (stereo not given)
inactive: S. cerevisiae deletion strains, locus YAL013W, strain DEP1, active compounds read low 0.995 | S. cerevisiae deletion strains, locus YBR229C, strain ROT2, active compounds read low 0.987 | S. cerevisiae deletion strains, locus YCL061C, strain MRC1, active compounds read low 0.994 | S. cerevisiae deletion strains, locus YDL101C, strain DUN1, active compounds read low 0.999 | S. cerevisiae deletion strains, locus YDL134C, strain PPH21, active compounds read low 0.986 | S. cerevisiae deletion strains, locus YDR150W, strain NUM1, active compounds read low 0.976 | S. cerevisiae deletion strains, locus YEL061C, strain CIN8, active compounds read low 0.998 | S. cerevisiae deletion strains, locus YGR078C, strain PAC10, active compounds read low 0.989 | S. cerevisiae deletion strains, locus YHR030C, strain SLT2, active compounds read low 0.934 | S. cerevisiae deletion strains, locus YHR087W, strain rtc3, active compounds read low 0.998 | S. cerevisiae deletion strains, locus YJR043C, strain POL32, active compounds read low 0.994 | S. cerevisiae deletion strains, locus YJR075W, strain HOC1, active compounds read low 1.01 | S. cerevisiae deletion strains, locus YKL190W, strain CNB1, active compounds read low 0.982 | S. cerevisiae deletion strains, locus YLR039C, strain RIC1, active compounds read low 0.944 | S. cerevisiae deletion strains, locus YLR058C, strain SHM2 (second series), active compounds read low 0.991 | S. cerevisiae deletion strains, locus YLR085C, strain ARP6, active compounds read low 1.08 | S. cerevisiae deletion strains, locus YLR262C, strain YPT6, active compounds read low 0.831 | S. cerevisiae deletion strains, locus YML094W, strain GIM5, active compounds read low 1.06 | S. cerevisiae deletion strains, locus YMR219W, strain ESC1, active compounds read low 1 | S. cerevisiae deletion strains, locus YMR263W, strain SAP30, active compounds read low 0.99 | S. cerevisiae deletion strains, locus YMR307W, strain GAS1, active compounds read low 1.13 | S. cerevisiae deletion strains, locus YNL153C, strain GIM3, active compounds read low 0.995 | S. cerevisiae deletion strains, locus YNL298W, strain CLA4 (second series), active compounds read low 0.964 | S. cerevisiae deletion strains, locus YNL322C, strain KRE1, active compounds read low 1 | S. cerevisiae deletion strains, locus YNR030W, strain Alg12, active compounds read low 1 | S. cerevisiae deletion strains, locus YOL006C, strain TOP1, active compounds read low 0.939 | S. cerevisiae deletion strains, locus YPL055C, strain LGE1, active compounds read low 1.03 | S. cerevisiae deletion strains, locus YPL241C, strain CIN2, active compounds read low 1.02 | S. cerevisiae deletion strains, locus YPR135W, strain CTF4, active compounds read low 0.949 | S. cerevisiae strains, strain wild type, active compounds read low 0.967
